According to PubChem BioAssay (EPA / NIEHS):
The source made the active and inactive calls. The calls were made as follows: active = hit-call score of the fitted dose curve at least 0.9, where 1 is the maximum; inactive = score below 0.9.

Columns and labels:
Conditions in all cases: mRNA level, 48 h; actives raise or lower the signal
[1] = read-out: Glutathione S-transferase M3 (GSTM3), GSTM3 (gene 2947); experiment: LTEA_HepaRG_GSTM3: Life Technologies and Expression Analysis (LTEA) Assay for Glutathione S-transferase M3 (GSTM3) using HepaRG (AID 2283501)
In short: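 Differentiated human HepaRG cells were exposed in duplicate for 48 h in serum-free induction medium, 8 points from 100 uM top in half-log steps, 0.5% DMSO. GSTM3 mRNA was measured by TaqMan qRT-PCR, normalized to ACTB, GAPDH and POLR2A; bidirectional fit versus DMSO.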

[2] = read-out: Heat shock 70 kDa protein 1 (HSPA1A), gene 3303; experiment: LTEA_HepaRG_HSPA1A: Life Technologies and Expression Analysis (LTEA) Assay for Heat shock 70 kDa protein 1 (HSPA1A) using HepaRG (AID 2283502)
In short: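 Cells were plated and cultured for 48 h, then switched to serum-free induction medium. Chemicals were added at eight half-log concentrations up to 100 uM for 48 h. RNA was then isolated and HSPA1A measured by qRT-PCR with bidirectional curve fitting against DMSO.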

[3] = read-out: Hypoxia-inducible factor 1-alpha (Homo sapiens) (UniProt Q16665); experiment: LTEA_HepaRG_HIF1A: Life Technologies and Expression Analysis (LTEA) Assay for Hypoxia-inducible factor 1 (HIF1A) Trancription factor using HepaRG (AID 2283503)
In short: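 HIF1A transcript level read by qRT-PCR (ACTB, GAPDH, POLR2A normalization) after 48 h chemical exposure of HepaRG cultures. Eight half-log concentrations, top 100 uM, 0.5% DMSO vehicle, duplicates; bidirectional curve fit against DMSO baseline.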

[4] = read-out: 3-Hydroxy-3-Methylglutaryl-CoA Synthase 2 (HMGCS2), HMGCS2 (gene 3158); experiment: LTEA_HepaRG_HMGCS2: Life Technologies and Expression Analysis (LTEA) Assay for 3-Hydroxy-3-Methylglutaryl-CoA Synthase 2 (HMGCS2) using HepaRG (AID 2283504)
In short: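 Human HepaRG cells in serum-free induction medium were exposed in duplicate for 48 h to 8-point half-log series from 100 uM top in 0.5% DMSO. HMGCS2 mRNA measured by TaqMan qRT-PCR, normalised to ACTB, GAPDH, POLR2A; bidirectional fit versus DMSO.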

HGF (gene 3082) = experiment: LTEA_HepaRG_HGF: Life Technologies and Expression Analysis (LTEA) Assay for Hepatocyte Growth Facto (HGF) using HepaRG (AID 2283505)
In short: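 Differentiated HepaRG cells in serum-free induction medium exposed 48 h in duplicate, 8 half-log concentrations from 100 uM in 0.5% DMSO. HGF mRNA by qRT-PCR, normalised to ACTB, GAPDH, POLR2A; bidirectional fitting.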

[5] = read-out: Insulin Like Growth Factor 1 (IGF1), IGF1 (gene 3479); experiment: LTEA_HepaRG_IGF1: Life Technologies and Expression Analysis (LTEA) Assay for Insulin Like Growth Factor 1 (IGF1) using HepaRG (AID 2283506)
In short: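 Cells are thawed, plated and cultured 48 h, then exposed in duplicate to chemical (highest 100 uM, half-log steps, 0.5% DMSO) for another 48 h. Total RNA is analysed by Fluidigm qRT-PCR for IGF1 expression relative to vehicle.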

[6] = read-out: Intercellular Adhesion Molecule 1 (ICAM1), ICAM1 (gene 3383); experiment: LTEA_HepaRG_ICAM1: Life Technologies and Expression Analysis (LTEA) Assay for Intercellular Adhesion Molecule 1 (ICAM1) using HepaRG (AID 2283507)
In short: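 Differentiated human HepaRG cells in serum-free induction medium exposed 48 h in duplicate to 8 half-log concentrations (top 100 uM, 0.5% DMSO). ICAM1 mRNA quantified by TaqMan qRT-PCR, normalized to ACTB, GAPDH and POLR2A; bidirectional fitting versus DMSO.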

[7] = read-out: Insulin-like growth factor-binding protein 1 (IGFBP1), IGFBP1 (gene 3484); experiment: LTEA_HepaRG_IGFBP1: Life Technologies and Expression Analysis (LTEA) Assay for Insulin-like growth factor-binding protein 1 (IGFBP1) using HepaRG (AID 2283508)
In short: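 HepaRG cells, plated 48 h then switched to serum-free induction medium, exposed in duplicate for 48 h to 8-point half-log series from 100 uM in 0.5% DMSO. mRNA measured by qRT-PCR, normalized to ACTB/GAPDH/POLR2A; bidirectional fit versus DMSO.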

[8] = read-out: Interleukin 6 (IL6), IL6 (gene 3569); experiment: LTEA_HepaRG_IL6: Life Technologies and Expression Analysis (LTEA) Assay for Interleukin 6 (IL6) using HepaRG (AID 2283509)
In short: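 Changes in IL6 mRNA, up or down relative to 0.5% DMSO controls, were derived from concentration-response curves in human HepaRG cells treated for 48 h at up to 100 uM, with ACTB, GAPDH and POLR2A as normalizers.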

[9] = read-out: Interleukin 6 Receptor (IL6R), IL6R (gene 3570); experiment: LTEA_HepaRG_IL6R: Life Technologies and Expression Analysis (LTEA) Assay for Interleukin 6 Receptor (IL6R) using HepaRG (AID 2283510);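 as to AC50: TaqMan qRT-PCR signal normalized to ACTB GAPDH and POLR2A housekeeping genes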
In short: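 Cells were thawed, plated and cultured 48 h, then medium was changed to serum-free induction medium. Chemicals were added in duplicate (100 uM top, half-log steps, 0.5% DMSO) for 48 h. Lysates were analyzed by qRT-PCR for IL6R expression.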

Measured: AC50

Sequence of Hypoxia-inducible factor 1-alpha (Homo sapiens) (Q16665 whole entry, looked up): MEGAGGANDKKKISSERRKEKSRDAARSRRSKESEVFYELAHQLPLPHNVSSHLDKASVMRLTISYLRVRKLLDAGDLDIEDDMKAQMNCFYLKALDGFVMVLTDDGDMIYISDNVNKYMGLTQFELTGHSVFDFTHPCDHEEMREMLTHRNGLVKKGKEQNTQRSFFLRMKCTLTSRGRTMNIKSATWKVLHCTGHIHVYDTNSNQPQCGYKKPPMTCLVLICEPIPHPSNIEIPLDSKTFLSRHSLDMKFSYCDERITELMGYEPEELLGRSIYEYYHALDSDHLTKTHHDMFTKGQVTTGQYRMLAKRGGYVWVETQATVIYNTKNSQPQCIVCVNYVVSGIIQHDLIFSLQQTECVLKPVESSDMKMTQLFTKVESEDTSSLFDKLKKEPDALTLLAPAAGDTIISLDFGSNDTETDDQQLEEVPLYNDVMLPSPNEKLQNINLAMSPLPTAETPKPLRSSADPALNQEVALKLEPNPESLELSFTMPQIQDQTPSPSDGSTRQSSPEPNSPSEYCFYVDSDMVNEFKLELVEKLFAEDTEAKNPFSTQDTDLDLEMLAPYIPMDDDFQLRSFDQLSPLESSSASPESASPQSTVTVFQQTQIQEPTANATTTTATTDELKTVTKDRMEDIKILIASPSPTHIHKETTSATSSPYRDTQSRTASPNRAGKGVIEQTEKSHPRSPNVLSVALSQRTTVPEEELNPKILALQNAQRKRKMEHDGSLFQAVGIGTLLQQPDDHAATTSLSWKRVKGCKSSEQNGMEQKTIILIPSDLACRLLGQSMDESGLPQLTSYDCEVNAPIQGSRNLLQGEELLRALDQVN

CCOP(=O)(OCC)Oc1nc(Cl)c(Cl)cc1Cl
active: [3] 49.8 µM | [4] 84.8 µM | [9] 60.2 µM
inactive: all other assays above

COc1ccc(-c2ccccc2)cc1NNC(=O)OC(C)C
inactive: all assays above

C=CCOC(=O)C(C)(C)OC(=O)c1cc(-n2c(=O)cc(C(F)(F)F)n(C)c2=O)ccc1Cl
not listed: [6]
inactive: all other assays above

CN=C=S
not listed: [6]
inactive: all other assays above

CC(C)Nc1nc(Cl)nc(NC(C)C)n1
active: [4] 23.6 µM
not listed: [6]
inactive: all other assays above

CCCC(=NOCC)C1=C(O)CC(CC(C)SCC)CC1=O (configuration not stated)
not listed: [6]
inactive: all other assays above

CCSC(=O)N1CCCCCC1
not listed: [6]
inactive: all other assays above

Cc1cc(C)nc(Nc2ccccc2)n1
not listed: [6]
inactive: all other assays above

CN/C(=N\[N+](=O)[O-])NCc1cnc(Cl)s1
not listed: [6]
inactive: all other assays above

CC(C)(C)C(=O)C(Oc1ccc(Cl)cc1)n1cncn1 (configuration not stated)
not listed: [5]
inactive: all other assays above

CNC(=O)N(C)c1nnc(C(C)(C)C)s1
not listed: [3]
inactive: all other assays above

CCNC(=O)NC(=O)C(C#N)=NOC
active: [4] 50 µM
not listed: [6]
inactive: all other assays above

COCc1cnc(C2=NC(C)(C(C)C)C(=O)N2)c(C(=O)O)c1 (configuration not stated)
not listed: [6]
inactive: all other assays above

CCOc1nc(C(Cl)(Cl)Cl)ns1
active: [1] 22.9 µM | HGF (gene 3082) 1.21 µM | [5] 0.965 µM | [7] 1.01 µM | [8] 15 µM | [9] 0.987 µM
inactive: [2] | [3] | [4]

O=c1n(Cl)c(=O)n(Cl)c(=O)n1Cl
not listed: [6]
inactive: all other assays above

Nc1c(Cl)c(Cl)nc(C(=O)O)c1Cl
not listed: [6]
inactive: all other assays above

N#Cc1c(Cl)cccc1Cl
not listed: [6]
inactive: all other assays above

CC1(C)C(C=C(Cl)Cl)C1C(=O)OC(C#N)c1cccc(Oc2ccccc2)c1 (configuration not stated)
active: [5] 50 µM
not listed: [6]
inactive: all other assays above

CC1(C)CCC(=Cc2ccc(Cl)cc2)C1(O)Cn1cncn1 (configuration not stated)
active: [5] 25 µM
not listed: [6]
inactive: all other assays above

COC(=O)NS(=O)(=O)c1ccc(N)cc1
not listed: [6]
inactive: all other assays above

CS(=O)(=O)c1ccc(C(=O)C2C(=O)CCCC2=O)c([N+](=O)[O-])c1
not listed: [6]
inactive: all other assays above

OC(c1ccc(Cl)cc1)(c1ccc(Cl)cc1)C(Cl)(Cl)Cl
active: [1] 81.2 µM | [2] 89.3 µM | [4] 80.1 µM | [5] 50 µM | [7] 73.6 µM | [8] 76.6 µM
inactive: [3] | HGF (gene 3082) | [9]

CCCCC(C#N)(Cn1cncn1)c1ccc(Cl)cc1 (configuration not stated)
active: [4] 78.1 µM | [5] 68.7 µM
not listed: [6]
inactive: all other assays above

CO/N=C(/C1=NOCCO1)c1ccccc1Oc1ncnc(Oc2ccccc2Cl)c1F
active: [4] 21.9 µM | [5] 10.6 µM | [7] 20.3 µM | [8] 28.4 µM
not listed: [6]
inactive: all other assays above

COP(=O)(OC)O/C(C)=C/C(=O)N(C)C
not listed: [6]
inactive: all other assays above

COCC(C)N(C(=O)CCl)c1c(C)csc1C (configuration not stated)
active: [5] 50 µM | [8] 22.7 µM
not listed: [3] | [6]
inactive: all other assays above

COC(=O)NC(=S)Nc1ccccc1NC(=S)NC(=O)OC
active: [5] 29.9 µM
not listed: [6]
inactive: all other assays above

CNC(=O)Oc1cccc2ccccc12
not listed: [6]
inactive: all other assays above

Cc1cnc(C2=NC(C)(C(C)C)C(=O)N2)c(C(=O)O)c1 (configuration not stated)
not listed: [6]
inactive: all other assays above

CC(C)N1C(=O)N(c2ccccc2)CSC1=NC(C)(C)C
active: [4] 75.5 µM | [5] 59.9 µM | [7] 89.1 µM | [8] 77.1 µM
not listed: [6]
inactive: all other assays above

CCOP(=S)(OCC)Oc1nc(Cl)n(C(C)C)n1
active: [4] 17.2 µM | [5] 18.9 µM | [7] 1.57 µM | [9] 12.2 µM
not listed: [6]
inactive: all other assays above

Clc1cccc(C(Cl)(Cl)Cl)n1
not listed: [6]
inactive: all other assays above

O=C(O)c1c(Cl)ccc2cc(Cl)cnc12
not listed: [6]
inactive: all other assays above

COC(=O)c1c(C(F)F)nc(C(F)(F)F)c(C2=NCCS2)c1CC(C)C
active: [9] 12.2 µM
not listed: [6]
inactive: all other assays above

COc1cc(Cl)c(OC)cc1Cl
not listed: [3] | [6]
inactive: all other assays above

CC(C)Oc1cccc(NC(=O)c2ccccc2C(F)(F)F)c1
active: [5] 80.9 µM
not listed: [6]
inactive: all other assays above

CCN(CC)c1nc(C)cc(OP(=S)(OC)OC)n1
not listed: [6]
inactive: all other assays above

O=C1C2CC=CCC2C(=O)N1SC(Cl)(Cl)Cl (configuration not stated)
active: [7] 20.2 µM
not listed: [6]
inactive: all other assays above
